# This is part of a sample that, as a whole, favours compounds with a hit. Of some 83,000 tested, about 20% had one in any assay.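 Values shown are percent growth following 48 h exposure of cells in 96-well plates to a single concentration of compound; below 10 was considered active.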 Values without a mark were called inactive. Calls of active or inactive are those of the source.
# Tested on: MDA-MB-231 breast
# Experiment: NCI-60 one-dose screen, 48 h (100 = growth as untreated, 0 = no growth, -100 = all killed)
# Details: 10 µM unless noted
row,SMILES,growth
1,O=C(CSc1nccc(=O)[nH]1)Nc1ccc(-c2nc3ccccc3[nH]2)cc1,102%
2,N[C@@H](Cc1cn(-c2ccnc3ccccc23)nn1)C(=O)O,97.5%
3,CCOC(=O)c1c(Nc2ccccc2)nn2c(N)c(C#N)c(-c3ccc(F)cc3)nc12,78.6%
4,O=C(N/N=C/c1ccc([N+](=O)[O-])o1)c1[nH]c2ccc(Br)cc2c1-c1ccccc1,-2.79% (active)
5,CN(C)CCCNc1c2ccc(Cl)cc2nc2c1oc1ccc(Cl)cc12,-60.9% (active)
6,Cc1c(NC(=O)CSc2nc3sc4c(c3c(=O)n2-c2ccc(Cl)cc2)CCCC4)c(=O)n(-c2ccccc2)n1C,93.4%
7,CC(C)(C)Nc1nc2c(OCCc3ccccc3)cccn2c1-c1ccc(Cl)cc1,17.4%
8,CN(C)CCCNc1c2ccc(Cl)cc2nc2c1oc1ccccc12,-17.5% (active)
9,COc1ccccc1C(=O)CSc1nc(Nc2ccc(S(N)(=O)=O)cc2)c2ccccc2n1,77.3%
10,COc1ccccc1/C=C/C=N/NC1=NC2C(S1)N(C)C(=O)N2C (stereo not drawn),40%
11,COc1cccc(N2CCN(c3ncnc4c3[nH]c3ccc(F)cc34)C[C@@H]2C)c1,-4.16% (active)
12,O=C(CSc1nnc(-c2ccc3nc(-c4ccc(Cl)cc4)[nH]c3c2)o1)Nc1ccc(C(=O)/C=C/c2ccc(Cl)cc2)cc1,90.6%
13,Cc1nc2cnc(N)c(C#Cc3cncc(C(=O)Nc4ccc(Cl)c(C(F)(F)F)c4)c3)c2nc1C,7.63% (active)
14,Cc1ccc(C(=O)Nc2cccc(C(F)(F)F)c2)cc1Nc1nc(-c2cnccn2)nc2c1cnn2C,25.3%
15,CC(=O)Oc1ccccc1C(=O)Nc1cc(C(C)C)ccc1C,7.22% (active)
16,COc1ccc(/C=N/NC(=O)c2[nH]c3ccc(Br)cc3c2-c2ccccc2)s1,3.89% (active)
17,O=C(CN1C(=O)/C(=C/c2ccccc2)SC1=S)N1CCOCC1,95.2%
18,COc1ccc(-c2nc3ccc(-c4nnc(SCC(=O)Nc5ccc(C(=O)/C=C/c6ccc(Cl)cc6)cc5)o4)cc3[nH]2)cc1OC,95.2%
19,CN1C(=S)N(C)C2C1NN=C1SC(c3ccccc3)=CC(=O)N12 (stereo not drawn),83.3%

row,SMILES,growth
1,CN(C)c1ccc(/C=C2\Cc3c(F)ccc(Br)c3C2=O)cc1,90.8%
2,CN(C)S(=O)(=O)c1oc(-c2ccccc2)nc1C#N,52.2%
3,CC(C)(C)OC(=O)N1C(=O)c2c(c3c4ccccc4[nH]c3c3ccc4ccccc4c23)C1=O,66.8%
4,Cc1[nH]nc2ncc(C#Cc3cncc(C(=O)Nc4ccc(CN5CCN(C)CC5)c(C(F)(F)F)c4)c3)cc12,-39.2% (active)
5,C#Cc1nc(C2=C(C)C(=N\O)/C(=N/O)C2)cs1,61.4%
6,O=c1[nH]c2ccccc2cc1CSc1ccccc1Nc1nccc(-c2ccc(C(F)(F)F)cc2)n1,69%
7,COC1CCN(Cc2ccc3c(NNC(=O)c4cnccn4)nc4cc(F)ccc4n23)C1 (stereo not drawn),19.8%
8,O=C(CN1CCOCC1)NNc1ncnc2ccccc12,2.91% (active)
9,Cn1c(SCC(=O)Nc2ccc(-c3nc4ccc([N+](=O)[O-])cc4[nH]3)cc2)nc2ccccc2c1=O,78.5%
10,O=C(CSc1nc2sc3c(c2c(=O)n1-c1ccc(Cl)cc1)CCCC3)N/N=C/c1ccc(F)cc1,86.2%
11,O=c1/c(=C\c2ccc(-c3ccccc3)o2)sc2nc(-c3ccccc3)nn12,97.9%
12,COC(=O)C1CCCN(S(=O)(=O)/N=C2\NC(=O)NC2=C(Cl)Cl)C1 (stereo not drawn),102%
13,Clc1ccc2c(NCCCN3CCOCC3)c3oc4ccc(Cl)cc4c3nc2c1,50.3%
14,N#Cc1nc(-c2ccccc2)oc1N1CC[C@@H](CO)C1,99.1%
15,O=C(c1ccc(O)cc1)C1[C@H](c2ccc(Cl)cc2)[C@@H](c2ccccc2)NC12C(=O)Nc1ccc(Cl)cc12 (stereo partly drawn),48.6%
16,COc1cccc(OC)c1-c1nnn(C)c1C(=S)N1CCN(c2ccc([N+](=O)[O-])cc2Cl)CC1,90.5%
17,CCCC(=O)NC(c1cccc(N(C)C)c1)c1cc(C)c2cccnc2c1O (stereo not drawn),48.2%
18,CC(=O)Oc1ccccc1C(=O)Nc1ccc(C(=O)/C=C/c2ccncc2)cc1,33.6%
19,C#Cc1nc(C2=C(C)C(OC(=O)CCC(=O)O)CC2)cs1 (stereo not drawn),104%
